Assay results reported in PubChem BioAssay AID1851 (National Center for Advancing Translational Sciences (NCATS), 2009).
In all, about 16,000 compounds went through this assay and about 4,000 (25%) were called active. Roughly 26% stayed inconclusive and do not appear here. The list is a sample of the results. Unmarked numbers belong to inactive results. Calls come from the whole dose curve; as a rule, active = well fitted curve in the direction sought with a large enough effect; inconclusive = small, poorly fitted or top-dose-only effect, or effect the other way; inactive = no such curve, though single readings can be large or run the other way.

These compounds were tested against Cytochrome P450 2C9 (Homo sapiens) (UniProt P11712) (assay: Cytochrome panel assay with activity outcomes). Conditions: recombinant CYP, pro-luciferin dealkylation, luminescence, p450-cyp2c9; series mostly up to 57.1 µM; activity, negative = inhibition: at the top concentration.
% is set by controls: 0 for no effect and ±100 for the full control effect.

Sequence of Cytochrome P450 2C9 (Homo sapiens) (P11712 whole entry, looked up): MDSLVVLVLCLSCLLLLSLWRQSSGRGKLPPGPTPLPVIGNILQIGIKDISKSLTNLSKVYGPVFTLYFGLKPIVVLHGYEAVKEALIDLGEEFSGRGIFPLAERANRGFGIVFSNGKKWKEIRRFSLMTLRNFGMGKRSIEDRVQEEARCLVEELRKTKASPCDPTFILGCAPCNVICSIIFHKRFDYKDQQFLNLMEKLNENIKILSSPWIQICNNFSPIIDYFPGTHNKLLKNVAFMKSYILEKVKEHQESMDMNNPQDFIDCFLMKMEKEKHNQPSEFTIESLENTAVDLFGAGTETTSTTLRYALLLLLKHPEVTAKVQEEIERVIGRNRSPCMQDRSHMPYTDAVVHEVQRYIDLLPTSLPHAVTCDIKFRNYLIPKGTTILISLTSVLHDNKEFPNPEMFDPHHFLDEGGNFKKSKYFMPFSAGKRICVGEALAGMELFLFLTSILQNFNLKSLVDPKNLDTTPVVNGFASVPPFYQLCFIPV

| SMILES | activity, negative = inhibition | AC50 |
| --- | --- | --- |
| Cn1c(=O)c2c(ncn2CC(COCc2ccccc2Cl)OCc2ccccc2Cl)n(C)c1=O (stereo not given) |  | 15.8 µM (active) |
| CCCCN1C(=O)CCC(C(=O)O)C1c1ccccc1 (stereo not given) | 0.737% |  |
| COc1ccc(/C=C2\N=C(SC)N(C)C2=O)cc1 |  | 25.1 µM (active) |
| C[C@@H]1C[C@@H]2[C@H]3CCC4=CC(=O)C=C[C@]4(C)[C@]3(Cl)[C@@H](O)C[C@@]2(C)[C@@]1(O)C(=O)CO | 8.7% |  |
| Cc1cc2nc3[nH]c4c(Cl)cc(Cl)cc4c3nc2cc1C | -11.6% [at 11.4 µM] |  |
| CN1CC(c2ccccc2)C2(COc3ccccc3C2=O)C12C(=O)Nc1ccccc12 (stereo not given) |  | 3.98 µM (active) |
| O=C(CN1C(=O)c2ccccc2C1=O)NC1(C(=O)O)CCCC1 | 4.07% [at 11.4 µM] |  |
| COc1ccc(-n2c(-c3cnccn3)n[nH]c2=S)cc1 | -11.4% |  |
| COc1ccc(S(=O)(=O)N2CCC(NC(=O)Nc3ccc(C)cc3)CC2)cc1 | -17.7% |  |
| Cc1ccc(S(=O)(=O)N(Cc2ccccc2)c2ccccc2C(=O)NCc2ccco2)cc1 |  | 0.0398 µM (active) |
| CCN(CC)S(=O)(=O)c1ccc(C(=O)Nc2ncn(Cc3ccccc3)n2)cc1 |  | 11.2 µM (active) |
| CSc1nc2c(c(=O)[nH]1)C(c1ccncc1)C(C(=O)OC(C)C)=C(C)N2 (stereo not given) |  | 7.94 µM (active) |
| CS(=O)(=O)Nc1ccc([N+](=O)[O-])cc1OC1CCCCC1 | -25% |  |
| COc1ccccc1CCn1c(=O)c(-c2cccc(Cl)c2)nc2cncnc21 |  | 1 µM (active) |
| CN(C)Cc1ccc(O)c(CN(C)C)n1 | 7.12% [at 11.4 µM] |  |
| COc1ccc(C(=O)N2CCC3(CC2)CN(C(=O)Nc2cccc(C#N)c2)C3)cc1 | -1.23% |  |
| CCOC(=O)N/N=C1/C[C@@H](O)[C@@H](O)[C@@H]2[C@@H]3C(=O)N([C@@H](C)c4ccccc4)C(=O)[C@H]3CC[C@@H]12 | 20.5% [at 11.4 µM] |  |
| Cc1occc1C(=O)NNC(=O)c1ccc(F)cc1 | -15.1% |  |
| Cc1c(C(=O)NN2CCN(C)CC2)cccc1[N+](=O)[O-] | 32.4% |  |
| O=C(CC1CCCC1)Nc1ccc2c(c1)CCC2 |  | inactive |
| Oc1oc(-c2ccccc2)nc1C=Nc1ccccc1 |  | 8.91 µM (active) |
| COC(=O)c1c(NC(=O)C(C)(C)C)sc2c1C(C(=O)OC)CC2 (stereo not given) |  | 20 µM (active) |
| Cn1cccc1C(=O)N1CCC2(CCN(Cc3ccncc3)CC2)CC1 |  | 10 µM (active) |
| CCN=C(Nc1cccc(F)c1)SC1CC(=O)N(c2ccc(OC)cc2)C1=O (stereo not given) |  | 6.31 µM (active) |
| Cc1nn(Cc2c(F)c(F)c(F)c(F)c2F)c(C)c1NC(=O)c1c(-c2ccccc2)nn(-c2ccccc2)c1C |  | 7.08 µM (active) |
| COc1cccc(-c2nccc(NCc3cccs3)n2)c1 | -26.6% [at 2.29 µM] |  |
| CCCc1nnc(SCC(=O)O)n1/N=C/c1ccc2c(c1)OCO2 | -24.4% |  |
| O=C(Nc1ccccc1N1CCN(C(=O)c2ccc(Cl)cc2)CC1)c1cc(Br)ccc1Cl |  | 3.98 µM (active) |

| SMILES | activity, negative = inhibition | AC50 |
| --- | --- | --- |
| Cc1cnc(CNc2ncnc3ccc(-c4ccc5c(c4)OCO5)cc23)cn1 | -11.4% [at 2.29 µM] |  |
| CC(C)(N)C(=O)N[C@@H]1C(=O)N2[C@@H]1SC(C)(C)[C@H]2C(=O)O | 14.5% [at 11.4 µM] |  |
| COc1ccc(CNc2ncnc3ccc(-c4c(C)noc4C)cc23)c(OC)c1 | -23.3% [at 2.29 µM] |  |
| CC(C)(C)c1ccc(OCC(=O)O)c(Cl)c1 | -19.9% [at 11.4 µM] |  |
| Cc1noc(C)c1-c1nccc(N2CCOCC2)n1 | 7.39% [at 2.29 µM] |  |
| COc1ccccc1CN1CC2(CCN(C(=O)c3ccncc3)CC2)C1 | 2.75% |  |
| c1ccc(CN2c3ccccc3-c3nc4ccccc4n3C2c2ccccn2)cc1 (stereo not given) |  | 7.94 µM (active) |
| COc1ccccc1NC(=O)CCc1c(C)[nH]c(=O)c(C#N)c1C | -3.94% |  |
| COc1ccc(CCNC(=O)C2CCN(S(=O)(=O)c3cccc4nsnc34)CC2)cc1OC | -28.5% |  |
| COc1cc2c(cc1OC)C(C(=O)N1CCOCC1)C(c1cccs1)N(C)C2=O (stereo not given) | 13.6% |  |
| O=C(O)c1c2c(c(O)c3c1CN(C1CCCCC1)CO3)OCN(C1CCCCC1)C2 | -1.96% [at 11.4 µM] |  |
| COc1cccc(-c2nc(Nc3ccncc3)c3ccccc3n2)c1 | -24.2% [at 2.29 µM] |  |
| CN1CCN(c2ccnc(-c3cccc(NS(C)(=O)=O)c3)n2)CC1 | -3.66% [at 2.29 µM] |  |
| COc1ccc(-n2c(=O)c(-c3cccc(C#N)c3)nc3cnc(N4CCNCC4)nc32)cc1 | -21% |  |
| CCCc1nnc(SCC(=O)N2C(C)CCCC2C)n1CCCOC (stereo not given) | -13.8% |  |
| O=C(Cc1ccccc1)NC(NC(=S)Nc1cc(Cl)ccc1Cl)C(Cl)(Cl)Cl (stereo not given) |  | 0.562 µM (active) |
| Clc1ccccc1-c1nc(N2CCNCC2)c2ccccc2n1 | 2.98% [at 2.29 µM] |  |
| O=S(=O)(c1ccc(Br)cc1)N1CCN(S(=O)(=O)c2ccc(Br)cc2)CC1 | 25.6% [at 11.4 µM] |  |
| NC(N)=NC(N)=Nc1ccc(S(N)(=O)=O)cc1 | -4.01% [at 11.4 µM] |  |
| C[n+]1cn(CC(O)COCc2ccccc2)c2ccccc21 (stereo not given) | -6.25% |  |
| NC1=NC2(CCCCC2)N=C(Nc2ccc(F)cc2F)N1 | 3.62% |  |
| Cc1n[nH]c(=O)[nH]c1=O | -0.473% [at 25.6 µM] |  |
| O=c1c2ccccc2ncn1CCCSc1ccccc1 |  | 14.1 µM (active) |
| Cc1cccc(N2CC(O)=C(c3nc4ccccc4n3C)C2=N)c1 | -8.08% |  |
| COC(=O)c1c(-c2cc(OC)c(OC)c(OC)c2)c2ccc(OCc3ccccn3)cc2c(=O)n1-c1ccc(N)cc1 |  | 3.98 µM (active) |
| Cc1ccc(C(=O)/C=C2\NCC(C)NC2=O)cc1 (stereo not given) | -2.82% |  |
| COC(=O)c1ccc(NC(=O)C2CCCCC2C(=O)O)cc1 (stereo not given) | -24.6% |  |
